# High-throughput results from PubChem.
# Shown are actives, neighbours in structure and some others; about 3.4% of the full set was active somewhere.
# hgDAF12 agonist: hgDAF-12 agonism, primary luciferase screen | HEK293 GAL4-hgDAF12 UAS-luciferase reporter, agonist luminescence; normalized to butyrate control | activation, % at 6.8 µM | actives 1.8% (n = 370,000) | AID 687014;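 active means activation above a cutoff set at the mean of all screened compounds plus 3 SD, cut at about 10% in these data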;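 further: 0% = DMSO wells and 100% = sodium butyrate wells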
# ssDAF-12 act: S. stercoralis DAF-12 activation, primary screen. HEK293 ssDAF-12/GRIP1 lit1-tk-luc reporter, luminescence; % of 3 µM dafachronic acid response. activation, % at 6.8 µM. actives 1% (n = 370,000). AID 652126;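 active means activation above the mean over all tested compounds plus 3 SD, cut at about 0.9% in these data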;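 further: 0% = DMSO-only wells and 100% = 3 µM delta7-dafachronic acid wells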
# hcDAF-12 act: activators of H. contortus DAF-12 nuclear receptor; HEK293 hcDAF-12 lit1-tk-luc reporter, luminescence; 0% DMSO, 100% Δ7-dafachronic acid; activation, % at 6.8 µM; actives 1.4% (n = 370,000); AID 652067;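 active means activation above the mean of all tested compounds plus 3 SD, cut at about 5.5% in these data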;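 further: 100% = response to 3 µM Δ7-dafachronic acid high control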
# APP 5'UTR act: APP 5'UTR luciferase reporter activation; SH-SY5Y APP 5'UTR luciferase reporter, luminescence; zero percent = DMSO vehicle wells; activation, % at 2 µM; actives 1% (n = 190,000); AID 1276;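 active means activation above a set limit, based on mean plus 3 SD of controls, cut at about 140% in these data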
# NF-kB neuron act: raises NF-kB expression in human neuronal cells | AID 1239 | actives 1.6% (n = 190,000) | NF-kB reporter expression; active compounds read high | fold change at 12.5 µM; in the data active means fold change above about 3.3
# Numbers without * were called inactive; · = no result shown.
SMILES,hgDAF12 agonist,ssDAF-12 act,hcDAF-12 act,APP 5'UTR act,NF-kB neuron act
CC(C)(C)c1ccc(OC(=O)N2CCOCC2)cc1,10.7*,0.1,4.0,·,·
Cc1nn(-c2ccccc2)c2sc(C(=O)NCc3ccc4c(c3)OCO4)cc12,5.7,-1.9,-2.3,·,·
C/C(=N\Nc1ccc(Cl)c(C(=O)O)c1)c1ccc[nH]1,5.0,0.2,6.4*,·,·
COc1ccccc1C(=O)CSc1nnc(-c2ccncc2)n1-c1ccc(Cl)cc1,0.4,-1.4,0.2,·,·
COc1ccc(OCc2cc(C(=O)N3CCCC(OC)C3)no2)c2ccccc12 (stereo not drawn),5.8,0.3,3.7,·,·
Cc1cc(/C=N/NC(=O)c2ccncc2)c(C)n1-c1cccc(C(F)(F)F)c1,0.5,-1.1,0.2,·,·
CCc1ccc(/C=N/NC(=O)c2ccccn2)cc1,10.7*,0.3,5.5,·,·
Cc1ccc(CN2CCCCC(NC(=O)c3c(F)cccc3F)C2=O)cc1 (stereo not drawn),1.4,-0.7,-2.0,·,·
CCOC(=O)c1c(C)[nH]c(C(=O)OCc2ccccc2F)c1C,13.2*,0.5,6.3*,·,·
O=C(CSc1nc2ccccc2c(=O)n1-c1ccccc1)N1CCc2ccccc2C1,-0.3,1.0*,2.3,-2.0,1.42
O=C(Nc1nc2ccccc2s1)c1ccccc1[N+](=O)[O-],7.2,1.2*,2.3,·,·
Clc1ccc(-n2nnc(-c3cccnc3Cl)n2)cc1Cl,5.0,-0.4,1.9,164.4*,2.52
C[C@H]1[C@@H](NC(=O)c2ccc(C(F)(F)F)cc2)CC[C@@]23CCCN2C(=O)CCC[C@@H]13,-0.8,-0.9,-1.5,·,·
C=CCN1[C@H](Cc2ccccc2)COc2cc(F)ccc2S1(=O)=O,3.0,-1.6,-3.6,·,·
COc1ccc(-c2ccc(C(=O)Nc3ccc(OC)nc3)c3occc23)c(C)c1,-4.3,-1.3,-2.8,·,·
Oc1ccccc1/C=N/Nc1cccc2cccnc12,1.3,0.8,2.5,88.9,12.3*
O=C(NC(=S)N1CCc2ccccc21)C1CCC1,-3.5,-0.6,5.7*,-6.8,0.69
O=C(Nc1ccc(Cl)c(Cl)c1)N1CC=CCC1,8.0,-0.8,3.7,56.5,3.47*
COc1ccc(-c2cc(-c3cc(F)ccc3O)[nH]n2)cc1OC,9.6,-0.3,1.8,136.2*,2.94
Cc1ccc(NC(=O)/C=C/c2ccc(Cl)cc2)nc1,10.3,-1.9,-1.8,55.0,1.68
O=C(COC(=O)/C=C/c1ccccc1)Nc1cccnc1Cl,1.8,-0.6,0.2,·,·
COc1ccc2c(c1)CCC1C2=NN(/C(C)=C\C(C)=O)C1c1ccc(F)cc1 (stereo not drawn),8.5,-0.3,6.0*,43.1,1.82
COC[C@H]1O[C@]2(c3ccccc3)CO[C@H]1[C@@H](/C=C/c1ccccc1)C2,-0.5,-1.0,-0.9,·,·
CCn1c(C)csc1=NC(=O)c1ccccc1O,9.9,0.0,6.3*,41.3,1.84
Clc1nc2ccccc2cc1-c1nnn(-c2ccccc2)n1,10.4,0.7,6.4*,112.2,5.04*
SMILES,hgDAF12 agonist,ssDAF-12 act,hcDAF-12 act,APP 5'UTR act,NF-kB neuron act
CC(Oc1ccccc1Cl)C(=O)N(Cc1ccco1)C1CCS(=O)(=O)C1 (stereo not drawn),-2.3,1.6*,-0.6,13.8,1.07
O=C(NCc1c(F)cccc1F)C1C2C=CC3(CN(Cc4ccccc4)C(=O)C13)O2 (stereo not drawn),-0.5,-1.6,2.0,·,·
CCCCCCCCN1C(=O)[C@@H](CC(=O)N2CCN(C(=O)OCC)CC2)C[C@@]2(C(=O)OC)C1=C[C@H](C(C)C)O[C@@H]2C1CC1,1.9,-0.8,-0.1,·,·
Cc1ccc(CNC(=O)O[C@H]2CC[C@@]34CCCN3C(=O)CCC[C@H]4C2)cc1,1.5,-1.6,-1.9,·,·
Cc1cc(C)cc(NC2=CC(=O)CC(c3ccco3)C2)c1 (stereo not drawn),-1.2,-0.8,1.9,-3.4,1.01
O=C(NCc1ccccn1)c1ccc(NC(=O)c2ccco2)cc1,-1.4,1.3*,-2.1,-1.9,1.32
COc1ccc(C2=NOC(C(=O)O)C2)cc1 (stereo not drawn),2.5,1.8*,4.8,13.2,1.69
Cc1nc2c(C)cccn2c1/C(O)=C1\C(=O)C(=O)N(CCN(C)C)C1c1ccccc1 (stereo not drawn),-1.4,1.0*,-1.7,·,·
Cc1ccc(-c2nc3ccc(Cl)cn3c2CC2CCCCC2)cc1,12.6*,0.5,7.1*,·,·
Cc1ccc2nc(SCC(=O)c3ccc(O)cc3O)[nH]c2c1,11.4*,0.4,5.1,·,·
O=C(OCc1ccccc1)[C@H](Cc1ccccc1)NC(=O)[C@@H]1CC=C[C@@H]2CCN(CCc3ccccc3)C(=O)[C@@H]21,0.4,-1.8,-1.3,·,·
COc1ccc2[nH]c(=O)c(CNc3ccccc3C)cc2c1,7.0,1.4*,3.4,·,·
CCOC(=O)c1[nH]c2ccccc2c1NC(=S)Nc1cccc(C)c1,-1.1,0.5,5.8*,11.9,1.14
Cc1cccc(N(C(=O)CCC(=O)Nc2cc(C)on2)C(C(=O)NC2CCCC2)c2ccc(C)o2)c1 (stereo not drawn),3.8,2.2*,-1.0,17.1,1.06
O=C(CSc1nc2ccccc2nc1N1CCCCC1)N1CCN(S(=O)(=O)c2ccccc2)CC1,4.2,-1.1,-3.7,·,·
COc1ccc(Nc2nc(-c3cccs3)cs2)cc1,18.4*,3.8*,15.8*,105.1,2.29
COc1cc2c(cc1OC)C1CCc3cc4c(cc3C1N=C2)OCO4 (stereo not drawn),11.1*,-0.3,1.5,·,·
Cc1cc(N/N=C/c2ccco2)c2ccccc2n1,-0.9,-1.0,-1.6,-1.4,1.38
Nc1ccccc1C(=O)/C=C/c1ccc2c(c1)OCO2,3.7,0.5,0.6,128.6,7.19*
O=C(Nc1c(-c2ccc(C(F)(F)F)cc2)nc2ncccn12)c1ccc(F)cc1,5.9,-1.2,1.4,·,·
O=C(CNC(=O)c1ccccn1)N/N=C/c1ccccc1,0.6,-1.1,1.3,7.2,2.29
CCCCOCCCNC(=O)C[C@H]1C[C@@]2(C(=O)OC)C(=C[C@H](C3CCCC3)O[C@@H]2C)N(Cc2ccco2)C1=O,0.1,-0.9,0.3,·,·
C[C@@H]1COc2cc(Br)ccc2S(=O)(=O)N1Cc1cn(Cc2ccc(Br)cc2)nn1,-1.5,-1.6,0.1,·,·
Cc1nc2ccc(NC(=O)C3COc4ccccc4O3)cc2s1 (stereo not drawn),11.5*,-0.9,2.9,·,·
Cc1ccc2nc(-c3ccc(NC(=O)CSc4ccccc4)cc3)[nH]c2c1,8.1,-0.6,3.0,87.6,3.47*
Cc1cc(C(=O)Nc2ccc(Cl)c(Cl)c2)n(-c2ccccc2)n1,0.4,-0.8,-0.7,·,·
Cc1ccc(CSc2nnc(-c3cccs3)o2)cc1C,5.2,-1.3,0.9,·,·
CC1CCCN(C(=O)CSCC(=O)Nc2nc(-c3cccs3)cs2)C1 (stereo not drawn),2.9,0.0,6.4*,8.5,1.21
O=C(COc1ccccc1)Nc1cc(Cl)ccc1Cl,7.4,-0.5,5.9*,·,·
